This note sets out measurements from PubChem BioAssay (Tox21).

Each structure is given as a SMILES string. Several values for one entry are separate records, joined by “and”; a condition that tells them apart may be missing. Identical values can stand only once. Values without a mark were called inactive. Results filed as inconclusive are left out. Activity calls are given as the source filed them. Unless noted, calls follow the shape of the dose curve; as a rule, active = well fitted curve in the direction sought with a large enough effect in the repeat runs; inconclusive = weak or mixed curves; inactive = no such curve, though single readings can be large; an effect the other way counts as inactive or inconclusive.

The nature of assay [1]: qHTS assay for small molecule agonists of the p53 signaling pathway (AID 651631; calls by dose curve; also: nearly all actives have a fitted effect of over 15% in size; also: potency is read from the fitted curve at half-maximal effect). Put shortly:
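HCT-116 cells carrying a stable p53 response element–beta-lactamase reporter were plated, rested 5 h at 37 °C, then exposed to compound in DMSO for 16 h at 37 °C; reporter activity was read as FRET substrate fluorescence after 2 h at room temperature.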
A general note: In qHTS, concentration-response curves come from the screen itself.

A short description of assay [2]: qHTS assay for small molecule agonists of the p53 signaling pathway - cell viability (AID 651633; calls by dose curve; also: nearly all actives have a fitted effect of over 30% in size; also: potency is read from the fitted curve at half-maximal effect). Summed up: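 p53RE-bla cells were treated with compound for 16 hours at 37 C. Cytotoxicity was then measured as CellTiter-Glo luminescence after 30 min at room temperature.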
A short description of assay [3]: qHTS assay for small molecules that induce genotoxicity in human embryonic kidney cells expressing luciferase-tagged ATAD5 - cell viability (AID 651634; calls by dose curve; also: nearly all actives have a fitted effect of over 25% in size; also: potency is read from the fitted curve at half-maximal effect). Put shortly: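 15.5 hr compound or vehicle exposure of HEK293T cells expressing luciferase-tagged ATAD5 at 37C; live-cell protease activity is read by fluorescence after 30 min of CellTiter-Fluor.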
Assay [4] can be described thus: qHTS assay for small molecule disruptors of the mitochondrial membrane potential - cell viability (AID 720634; calls by dose curve;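 also: human HepG2 liver cancer cells; series mostly up to about 83 µM; nearly all actives have a fitted effect of over 20% in size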). Put shortly: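 In this qHTS format, HepG2 cells plated overnight were pinned with compound, incubated 1 hr, and assayed for ATP luminescence with CellTiter-Glo after m-MPI dye addition.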
Assay [5] can be described thus: qHTS assay for small molecule disruptors of the mitochondrial membrane potential (AID 720635). Also: potency is read from the fitted curve at half-maximal effect. Summed up:
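HepG2 cells exposed to compound 1 hr at 37C, then Mito-MPS dye 30 min. Ratio read of aggregate (540/590 nm) versus monomer (490/535 nm) fluorescence.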

The nature of assay [6]: qHTS assay to test for compound auto fluorescence at 590 nm (red) in HepG2 cells (AID 720674). Put shortly: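 HepG2 cells, 2,000 per well in MEM with 10% FBS, attached overnight at 37 C, then got 23 nL compound or DMSO. After 1 hr at 37 C, 5% CO2, red fluorescence was read at 540/590 nm against Rose Bengal sodium as reference.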
A short description of assay [7]: qHTS assay to test for compound auto fluorescence at 535 nm (green) in HepG2 cells (AID 720675).
A short description of assay [8]: qHTS assay to test for compound auto fluorescence at 460 nm (blue) in HEK293 cells (AID 720678). Put shortly: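 Measured: blue fluorescence (Ex 405/Em 460 nm) of compound-treated HEK293 cells, incubated overnight at 37C with 5% CO2 and scaled to triamterene equivalents.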
The nature of assay [9]: qHTS assay to test for compound auto fluorescence at 590 nm (red) in HEK293 cells (AID 720679). Put shortly: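 Using HEK293 cells at 2,000 per well, the screen added 23 nL of each compound after cell attachment and incubated overnight (37C, 5% CO2). The plate reader then captured red-label fluorescence, Ex/Em 540/590nm.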
The nature of assay [10]: qHTS assay for small molecules that induce genotoxicity in human embryonic kidney cells expressing luciferase-tagged ATAD5 (AID 651632). Also: nearly all actives have a fitted effect of over 15% in size. Put shortly: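 Concentration-response screen for ATAD5 upregulation in HEK293T luciferase reporter cells; 16 hr treatment at 37C, then luminescence after 30 min with Amplite at room temperature.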
% is scaled to controls: 0 for no effect and ±100 for the full control effect.

With `CCn1cc(C(=O)O)c(=O)c2cnc(N3CCNCC3)nc21`, the Potency entry in [1], in assay [2], in assay [3], in [4] and in [5] was “inactive” each time. Further, the fluorescence, relative to Rose Bengal in assay [6] is 0.305% [at 18.6 µM]. The fluorescence, % of fluorescein control in assay [7] was -0.0874% [at 18.6 µM]. Moreover, the fluorescence, % of triamterene in assay [8] is -0.0251% [at 18.6 µM]. For the same compound, the fluorescence, % of fluorescent control in assay [9] is -0.324% [at 18.6 µM].
For `O=C(O)c1ccc(S(=O)(=O)O)cc1C(=O)O`, the Potency entry in assay [10], in assay [2], in assay [3], in [4], in assay [6] and in assay [7] was “inactive” throughout. Also, in [9], the Potency result was “inactive”. In addition, in assay [8], the result was inactive.
As for `CCCCCCCCCc1ccc(OCCOCCO)cc1`, the Potency result in assay [10], in [4], in assay [6], in assay [7] and in [9] was “inactive” throughout. Besides, the Potency is 29.8 µM (active) in assay [2]; 18.8 µM (active) in assay [3]; 10.6 µM (active) and 1.44 µM (active) in assay [5]. The outcome in assay [8] was inactive.
In the case of `CC(=O)[O][Al]`, the Potency entry in assay [1], in [2], in [3], in [4], in [7] and in assay [9] was “inactive” each time. Moreover, the result in [8] was inactive.
On to `CC(C)(C)Cl`, for which the Potency entry in assay [10], in [2], in [3], in assay [4], in [5] and in assay [6] was “inactive” each time. The Potency result in [7] and in assay [9] was “inactive” throughout. Besides, the result in assay [8] was inactive.
Regarding `Nc1c(CC(=O)O)cccc1C(=O)c1ccc(Br)cc1`, the Potency result in [1], in [10], in assay [4], in [6], in [7] and in assay [9] was “inactive” in each case. Further, the result in [8] was inactive.
`CCC(C)(C)CC`: the Potency result in assay [10], in [2], in [3], in assay [4], in assay [6] and in assay [7] was “inactive” in each case. Also, in [9], the Potency result was “inactive”. Moreover, in assay [8], the call was inactive.
Consider `CCCCCCc1ccc(-c2ccc(C#N)cc2)cc1`, for which the Potency entry in [10], in [2], in assay [3], in [4] and in [9] was “inactive” each time. For the same compound, the Potency in assay [5] is 26.8 µM (active). The result in assay [8] was inactive.
With `CCCCc1nc2cccnc2n1Cc1ccc(-c2ccccc2-c2nnn[nH]2)cc1`, the Potency entry in assay [1], in assay [10], in assay [6], in assay [7] and in [9] was “inactive” throughout. Moreover, the compound was called inactive in [8].
For `CCOC(=O)C1=C[C@]2(CC)CCCN3CCc4c(n1c1ccccc41)[C@@H]32`, the Potency entry in assay [10], in assay [2], in assay [3], in assay [4], in assay [6] and in [9] was “inactive” in each case. For the same compound, the result in assay [8] was inactive.
With `CCN(CC)CCNc1ccc(CNC=O)c2sc3ccc(OC)cc3c(=O)c12`, in [1], the Potency is 6.86 µM (active). Further, the Potency entry in [2], in [6], in assay [7] and in assay [9] was “inactive” in each case. In addition, the compound was classed as inactive in assay [8].
On to `CCCCOC(=O)CCCCCCCC(=O)OCCCC`, for which the Potency entry in [10], in assay [2], in [3], in [4], in assay [5] and in [6] was “inactive” each time. The Potency result in assay [7] and in assay [9] was “inactive” in each case. The compound was classed as inactive in assay [8].
For `NCCCN1CCOCC1`, the Potency entry in assay [10], in [2], in assay [3], in assay [4], in [6] and in [9] was “inactive” each time. For the same compound, in assay [8], the compound was classed as inactive.
Take `Cc1cccc(C)c1NC(=O)CN(CC(=O)O)CC(=O)O`: the Potency entry in [10], in [2], in assay [3], in assay [4], in [5] and in assay [6] was “inactive” throughout. The Potency entry in assay [7] and in assay [9] was “inactive” in each case. For the same compound, the compound was called inactive in assay [8].
In the case of `CN(C)CCN(Cc1ccccc1)c1ccccn1`, the Potency result in [10], in assay [2], in assay [4], in assay [6] and in [9] was “inactive” each time. Further, in assay [8], the result was inactive.
With `CCc1cc(C2=C(C(=O)O)N(c3ccccc3C(F)(F)F)S(=O)(=O)c3ccccc32)cc2c1OCO2`, the Potency result in assay [10], in assay [2] and in assay [9] was “inactive” in each case. Further, the Potency in assay [5] is 48 µM (active). Further, the compound was called inactive in [8].
Consider `CCCCCCCCCCCCCCCCOS(=O)(=O)O`, for which the Potency entry in assay [10], in assay [2], in [6], in assay [7] and in assay [9] was “inactive” each time. Besides, the call in assay [8] was inactive.
As to `O=C(O)c1ccc(-n2nc(-c3ccccc3O)nc2-c2ccccc2O)cc1`, the Potency result in assay [10], in [4], in [6], in assay [7] and in [9] was “inactive” throughout. Besides, in assay [2], the Potency was 13.3 µM (active). In addition, the compound was called inactive in assay [8].
`CCOC(=O)COC(=O)c1cc(Oc2ccc(C(F)(F)F)cc2Cl)ccc1[N+](=O)[O-]`: the Potency result in assay [10], in assay [2], in assay [3], in [6], in assay [7] and in [9] was “inactive” each time. Moreover, the Potency in assay [5] was 61.1 µM (active). Also, the result in assay [8] was inactive.
As for `CCC(=O)O[C@]1(C(=O)CCl)[C@@H](C)C[C@H]2[C@@H]3CCC4=CC(=O)C=C[C@]4(C)[C@@]3(F)[C@@H](O)C[C@@]21C`, the Potency result in assay [10], in assay [2], in [4], in assay [6], in assay [7] and in [9] was “inactive” in each case. Also, the Potency in assay [5] was 23.7 µM (active). Moreover, the call in assay [8] was inactive.
Regarding `CCO[Si](CCCCl)(OCC)OCC`, the Potency entry in [10], in [2], in assay [3], in [6], in assay [7] and in [9] was “inactive” throughout. In [5], the Potency is 48.1 µM (active). Further, in assay [8], the outcome was inactive.
